Reference: PubChem BioAssay (EPA / NIEHS)
Values joined by “and” are separate entries in the source; they are usually repeats but may differ in a detail not shown here. Identical values can stand only once. Where a structure was tested more than once in an assay, its records may differ in their call. Active and inactive are the calls of the source. How the source made its calls: active means hit-call score of the fitted dose curve at least 0.9, where 1 is the maximum; inactive means score below 0.9.

Read-out: Interleukin-8 (IL8), CXCL8 (gene 3576)
Assay: BSK_BE3C_IL8: BioMAP Diversity Plus: BE3C Assay for Interleukin-8 (IL8) Biomarker Activity (AID 2284280)
Details: primary human bronchial epithelial cells
Summary of the method: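 Primary human bronchial epithelial cells (BE3C system) were exposed to test chemical for 24 h, and IL-8 levels were then measured by ELISA. Activity was fitted in the positive (gain-of-signal) direction against a DMSO negative-control baseline.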

Row | SMILES | AC50 | outcome
1 | OCCCC(F)(F)C(F)(F)C(F)(F)C(F)(F)C(F)(F)C(F)(F)C(F)(F)F | 37.1 µM (active) and 43 µM (active) | –
2 | O=S(=O)(OCC(F)F)C(F)(F)F | – | inactive
3 | O=S(=O)(O)C(F)(F)C(F)(F)C(F)(F)C(F)(F)C(F)(F)C(F)(F)C(F)(F)F | – | inactive
4 | OCC(F)(F)C(F)(F)C(F)(F)C(F)(F)C(F)(F)C(F)(F)F | – | inactive
5 | C=CC(=O)OCC(F)(F)C(F)(F)C(F)(F)C(F)(F)COC(=O)C=C | 7.98 µM (active) and 7.77 µM (active) | –
6 | O=C(O)C(F)(F)C(F)(F)C(F)(F)C(F)(F)C(F)(F)C(F)(F)C(F)(F)C(F)(F)C(F)(F)C(F)F | – | inactive
7 | C=C(C)C(=O)OCC(F)(F)C(F)(F)C(F)(F)F | – | inactive
8 | FC(F)(F)C(F)(F)CNCC(F)(F)C(F)(F)F | – | inactive
9 | COC(=O)CCC(F)(F)C(F)(F)C(F)(F)C(F)(F)F | – | inactive
10 | CC(C)(C)C(=O)CC(=O)C(F)(F)C(F)(F)C(F)(F)F | – | inactive
11 | O=C(O)C(F)(F)C(F)(F)C(F)(F)C(F)(F)C(F)(F)C(F)(F)C(F)(F)C(F)(F)Cl | 38 µM (active) and 30 µM (active) | –
12 | OCC(F)(F)C(F)(F)C(F)(F)C(F)(F)C(F)(F)C(F)F | – | inactive

Read-out: Epidermal growth factor receptor (EGFR), EGFR (gene 1956)
Assay: BSK_BE3C_EGFR: BioMAP Diversity Plus: BE3C Assay for Epidermal growth factor receptor (EGFR) Biomarker Activity (AID 2284281)
Details: primary human bronchial epithelial cells
Summary of the method: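 Human primary bronchial epithelial cells were exposed to compound for 24 h, and cell-surface EGFR was then quantified by ELISA. Activity was fitted in the positive direction against the DMSO vehicle baseline.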

Row | SMILES | outcome | AC50
13 | O=C(O)C(F)(OC(F)(F)C(F)(OC(F)(F)C(F)(OC(F)(F)C(F)(F)C(F)(F)F)C(F)(F)F)C(F)(F)F)C(F)(F)F (centres undefined) | inactive | –
14 | FC(F)(F)C(F)(F)C(F)(F)C(F)(F)C(F)(F)C(F)(F)CCS | inactive | –
15 | C=C(C)C(=O)OCC(F)(F)C(F)(F)C(F)(F)C(F)(F)C(F)(F)C(F)(F)C(F)(F)F | inactive | –
16 | FC(F)(F)C(F)(F)C(F)(F)C(F)(F)CCI | inactive | –
17 | O=C(O)C(F)(F)C(F)(F)C(F)(F)F | inactive | –
18 | N=C(N)C(F)(F)C(F)(F)C(F)(F)C(F)(F)C(F)(F)C(F)(F)C(F)(F)F | inactive | –
19 | O=C(O)C(F)(OC(F)(F)C(F)(OC(F)(F)C(F)(F)C(F)(F)F)C(F)(F)F)C(F)(F)F (centres undefined) | inactive | –
20 | O=C(O)C(F)(F)C(F)(F)C(F)(F)C(F)(F)C(F)(F)C(F)(F)C(F)(F)C(F)(F)C(F)(F)C(F)(F)C(F)(F)C(F)(F)C(F)(F)F | inactive | –
21 | FC(F)(F)C(F)(F)C(F)(F)N(C(F)(F)C(F)(F)C(F)(F)F)C(F)(F)C(F)(F)C(F)(F)F | inactive | –
22 | O=C(O)C=C(C(F)(F)F)C(F)(F)F | inactive | –
23 | O=C(O)C(F)(F)C(F)(F)F | inactive | –
24 | FC(F)(I)C(F)(F)C(F)(F)C(F)(F)I | – | 45.3 µM (active) and 47.3 µM (active) and 46.8 µM (active)
25 | OCC(F)(F)C(F)(F)C(F)(F)F | inactive | –
26 | FC(F)(F)C(F)(F)C(F)(F)C(F)(F)C(F)(F)C(F)(F)C(F)(F)Br | inactive | –
27 | OCC(F)(F)C(F)(F)C(F)(F)C(F)F | inactive | –
28 | OCCCC(F)(F)C(F)(F)C(F)(F)C(F)(F)C(F)(F)C(F)(F)C(F)(F)F | – | 20.4 µM (active) and 47.3 µM (active)
29 | O=S(=O)(OCC(F)F)C(F)(F)F | inactive | –
30 | O=S(=O)(O)C(F)(F)C(F)(F)C(F)(F)C(F)(F)C(F)(F)C(F)(F)C(F)(F)F | inactive | –
31 | OCC(F)(F)C(F)(F)C(F)(F)C(F)(F)C(F)(F)C(F)(F)F | inactive | 48.7 µM (active)
32 | C=CC(=O)OCC(F)(F)C(F)(F)C(F)(F)C(F)(F)COC(=O)C=C | – | 7.87 µM (active) and 14.5 µM (active)
33 | O=C(O)C(F)(F)C(F)(F)C(F)(F)C(F)(F)C(F)(F)C(F)(F)C(F)(F)C(F)(F)C(F)(F)C(F)F | inactive | 7.89 µM (active)
34 | C=C(C)C(=O)OCC(F)(F)C(F)(F)C(F)(F)F | inactive | –
35 | FC(F)(F)C(F)(F)CNCC(F)(F)C(F)(F)F | inactive | –
36 | COC(=O)CCC(F)(F)C(F)(F)C(F)(F)C(F)(F)F | inactive | –
37 | CC(C)(C)C(=O)CC(=O)C(F)(F)C(F)(F)C(F)(F)F | inactive | –
38 | O=C(O)C(F)(F)C(F)(F)C(F)(F)C(F)(F)C(F)(F)C(F)(F)C(F)(F)C(F)(F)Cl | – | 13.6 µM (active) and 11.5 µM (active)
39 | OCC(F)(F)C(F)(F)C(F)(F)C(F)(F)C(F)(F)C(F)F | inactive | –

Read-out: KRT18 (gene 3875)
Assay: BSK_BE3C_Keratin818: BioMAP Diversity Plus: BE3C Assay for Keratin 818 Biomarker Activity (AID 2284282)
Details: primary human bronchial epithelial cells
Summary of the method: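 ELISA readout of Keratin 8/18 in human primary bronchial epithelial cultures after 24 h chemical exposure, DMSO baseline. Parallel SRB staining (0.1%, TCA-fixed, 560 nm) served as cytotoxicity check.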

Row | SMILES | outcome | AC50
40 | O=C(O)C(F)(OC(F)(F)C(F)(OC(F)(F)C(F)(OC(F)(F)C(F)(F)C(F)(F)F)C(F)(F)F)C(F)(F)F)C(F)(F)F (centres undefined) | inactive | –
41 | FC(F)(F)C(F)(F)C(F)(F)C(F)(F)C(F)(F)C(F)(F)CCS | inactive | –
42 | C=C(C)C(=O)OCC(F)(F)C(F)(F)C(F)(F)C(F)(F)C(F)(F)C(F)(F)C(F)(F)F | inactive | –
43 | FC(F)(F)C(F)(F)C(F)(F)C(F)(F)CCI | inactive | –
44 | O=C(O)C(F)(F)C(F)(F)C(F)(F)F | inactive | –
45 | N=C(N)C(F)(F)C(F)(F)C(F)(F)C(F)(F)C(F)(F)C(F)(F)C(F)(F)F | inactive | –
46 | O=C(O)C(F)(OC(F)(F)C(F)(OC(F)(F)C(F)(F)C(F)(F)F)C(F)(F)F)C(F)(F)F (centres undefined) | inactive | –
47 | O=C(O)C(F)(F)C(F)(F)C(F)(F)C(F)(F)C(F)(F)C(F)(F)C(F)(F)C(F)(F)C(F)(F)C(F)(F)C(F)(F)C(F)(F)C(F)(F)F | inactive | –
48 | FC(F)(F)C(F)(F)C(F)(F)N(C(F)(F)C(F)(F)C(F)(F)F)C(F)(F)C(F)(F)C(F)(F)F | inactive | –
49 | O=C(O)C=C(C(F)(F)F)C(F)(F)F | inactive | –
50 | O=C(O)C(F)(F)C(F)(F)F | inactive | –
51 | FC(F)(I)C(F)(F)C(F)(F)C(F)(F)I | – | 47 µM (active) and 47.5 µM (active) and 43.1 µM (active)
52 | OCC(F)(F)C(F)(F)C(F)(F)F | inactive | –
53 | FC(F)(F)C(F)(F)C(F)(F)C(F)(F)C(F)(F)C(F)(F)C(F)(F)Br | inactive | –
54 | OCC(F)(F)C(F)(F)C(F)(F)C(F)F | inactive | –
55 | OCCCC(F)(F)C(F)(F)C(F)(F)C(F)(F)C(F)(F)C(F)(F)C(F)(F)F | – | 50.6 µM (active) and 48.5 µM (active)
56 | O=S(=O)(OCC(F)F)C(F)(F)F | inactive | –
57 | O=S(=O)(O)C(F)(F)C(F)(F)C(F)(F)C(F)(F)C(F)(F)C(F)(F)C(F)(F)F | inactive | –
58 | OCC(F)(F)C(F)(F)C(F)(F)C(F)(F)C(F)(F)C(F)(F)F | inactive | –
59 | C=CC(=O)OCC(F)(F)C(F)(F)C(F)(F)C(F)(F)COC(=O)C=C | inactive | 10.7 µM (active)
60 | O=C(O)C(F)(F)C(F)(F)C(F)(F)C(F)(F)C(F)(F)C(F)(F)C(F)(F)C(F)(F)C(F)(F)C(F)F | – | 19.6 µM (active) and 10.5 µM (active)
61 | C=C(C)C(=O)OCC(F)(F)C(F)(F)C(F)(F)F | inactive | –
62 | FC(F)(F)C(F)(F)CNCC(F)(F)C(F)(F)F | inactive | –
63 | COC(=O)CCC(F)(F)C(F)(F)C(F)(F)C(F)(F)F | inactive | –
64 | CC(C)(C)C(=O)CC(=O)C(F)(F)C(F)(F)C(F)(F)F | inactive | –
65 | O=C(O)C(F)(F)C(F)(F)C(F)(F)C(F)(F)C(F)(F)C(F)(F)C(F)(F)C(F)(F)Cl | – | 48.7 µM (active) and 56 µM (active)
66 | OCC(F)(F)C(F)(F)C(F)(F)C(F)(F)C(F)(F)C(F)F | inactive | –
